From PubChem BioAssay
USP2a block: qHTS Assay for Inhibitors of Ubiquitin-specific Protease USP2a Using CHOP2 as the Reporter; Ubiquitin carboxyl-terminal hydrolase 2 (Homo sapiens), O75604; USP2 core, Ub-CHOP2 coupled fluorogenic reporter, 485/531; Potency, µM (highest dose often 38.3 µM), for the others: at the highest dose activity change, negative = inhibition, most hits filed as inhibitors; 330,000 compounds, 0.01% hits;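 also: plate controls were DMSO wells for no effect and full inhibition by NEM control for full effect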
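Deubiquitinase activity read as fluorescence (485/531 nm) after Ub-CHOP2 cleavage activates the enterokinase reporter on its substrate; USP2 core 10nM, Ub-CHOP2 and substrate 25nM each, 30min compound preincubation then 60min RT; data normalized to NEM, curves fitted.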
Eya2 phos inh: qHTS Assay for Inhibitors of the Phosphatase Activity of Eya2. Protein phosphatase EYA2 (Homo sapiens), O00167. recombinant Eya2, OMFP fluorescence dephosphorylation (OMFP is methylfluorescein phosphate). Potency, µM (doses to about 76.9 µM), inactives show at the highest dose activity, negative = inhibition, hits mostly inhibitors. 330,000 compounds, 0.006% hits. AID 488837, 2010; also: % is scaled to controls: 0 for no effect and ±100 for the full control effect
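Eya2 (0.2 uM) preincubated 10 min at ambient with compound, then OMFP substrate added at 50 uM; 10 min reaction in 50 mM HEPES pH 7.5, 50 mM NaCl, 5 uM MgCl2, 0.05% BSA, 1 mM DTT. Fluorescence read at Ex 485/Em 525 nm.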
ClpP mod: qHTS Assay for Activators of ClpP; ATP-dependent Clp protease proteolytic subunit (Bacillus subtilis (strain 168)), P80244; Potency, µM (titrated, usually from 57.5 µM), inactives show at the top dose activity change, negative = active; purified B. subtilis ClpP, FRET peptide cleavage, 20 min; AID 651965, 2013; 340,000 compounds, 1.9% hits; active = well fitted falling curve with a large enough effect; inconclusive = small, poorly fitted or top-dose-only effect; inactive = no such curve, though single readings can be large or run the other way; also: the source files actives as falling curves though it sought activators and does not explain the sign; nearly all actives have a fitted effect of over 65% in size
Target sequence (P80244 whole entry, looked up): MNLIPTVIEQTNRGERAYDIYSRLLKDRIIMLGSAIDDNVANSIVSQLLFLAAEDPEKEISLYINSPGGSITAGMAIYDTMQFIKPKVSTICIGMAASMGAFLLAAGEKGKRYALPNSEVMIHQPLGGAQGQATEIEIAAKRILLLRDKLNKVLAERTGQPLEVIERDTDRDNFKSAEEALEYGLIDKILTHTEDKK
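Purified B. subtilis ClpP, 10 microg/mL final in Tris/HCl pH8 with KCl, BSA, glycerol and Tween-20, cleaved an Abz/nitrotyrosine-quenched decapeptide. Fluorescence (ex 320, em 430) was read at 0 and 20 min at room temperature. Delta was normalized to 5.8 microM ADEP and DMSO/no-enzyme controls.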
GALK inhibitor: qHTS Assay for Inhibitors of Human Galactokinase (GALK). P51570. Purified GALK, Kinase-Glo residual ATP luminescence. Potency, µM (doses to about 57.5 µM), for the others: at the highest dose activity change, negative = inhibition, actives largely listed as inhibitors. 270,000 compounds, 0.007% hits. AID 1868, 2009; also: % is scaled to controls: 0 for no effect and ±100 for the full control effect
Target sequence (P51570 whole entry, looked up): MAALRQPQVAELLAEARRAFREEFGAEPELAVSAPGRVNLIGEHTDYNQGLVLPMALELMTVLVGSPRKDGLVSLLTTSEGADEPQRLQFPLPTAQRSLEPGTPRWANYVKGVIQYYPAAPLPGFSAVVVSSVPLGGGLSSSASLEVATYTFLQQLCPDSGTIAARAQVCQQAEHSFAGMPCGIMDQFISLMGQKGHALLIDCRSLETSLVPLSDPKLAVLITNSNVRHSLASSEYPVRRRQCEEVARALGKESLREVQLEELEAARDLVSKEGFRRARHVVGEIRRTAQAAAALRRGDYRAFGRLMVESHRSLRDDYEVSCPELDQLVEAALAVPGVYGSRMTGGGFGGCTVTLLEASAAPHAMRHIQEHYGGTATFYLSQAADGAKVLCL
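ATP-depletion format; final 35 uM ATP, 100 uM D-galactose, 5 nM enzyme; pH 8.0 HEPES/Mg2+ buffer; 60 min RT; luminescence read 10 min after detection reagent.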
* marks the source's active call; other numbers are inactive results; ? = inconclusive; · = no result given; [ ] = dose if it differs, or a comment. The entries come from a sample that favours hits as a whole. Unless noted, calls follow the shape of the dose curve; as a rule, active = well fitted inhibition curve with a large enough effect; inconclusive = small, poorly fitted or top-dose-only effect, or effect the other way; inactive = flat fitted curve, though single readings scatter. Potency is read from the fitted curve at half-maximal effect.

SMILES	USP2a block	Eya2 phos inh	ClpP mod	GALK inhibitor
CCC1=C2CC[C@H]3C(=O)N(c4ccccc4)C(=O)[C@H]3[C@H]2[C@@]2(C)C(=NCC3CC3)OC(=O)N2C1=O	-9%	16%	1%	4%
CC(C)(C)NC(=O)COC(=O)c1snc(C(=O)NC2CCCCC2)c1N	3%	-28%	28µM*	-2%
C[C@H](NC(=O)Cn1cncn1)c1ccccc1	0%	-5%	3%	5%
O=C(N/N=C/c1cccc(F)c1)c1cc(-c2ccco2)nc2ccccc12	?	12%	32µM*	0%
CC(C)Cc1nc(N2CCN(C(=O)Cc3ccccc3)CC2)c(C#N)c2c1COC(C)(C)C2	3%	-6%	·	2%
C=CCc1cccc2cc(C(=O)O)c(=O)oc12	-2%	-10%	-19%	2%
COc1ccc(OCC(=O)Nc2cccc(-c3nc4ccccc4[nH]3)c2)cc1	2%	-8%	?	-2%
COc1ccc(O)c(C(=O)c2cnn(C(=O)c3cccc(N(C)C)c3)c2)c1	1%	-16%	22µM*	·
CCOC(=O)/C=C/C(=O)Nc1cc(S(=O)(=O)Nc2ccc(OC)cc2)ccc1N1CCOCC1	-1%	-2%	-8%	·
COCCNc1nc(NCCOc2ccccc2Cl)c2sc(-c3ccccc3)cc2n1	·	·	-27%	·
CN(C(=S)NC(=O)c1ccc(Cl)cc1)C1CCCCC1	0%	2%	-1%	-4%
COc1ccc(C2NC(=O)NC3=C2CCc2ccccc23)cc1 (stereo not given)	0%	14%[15.4 µM]	16µM*	2%
O=C(COc1ccc2ccc(=O)oc2c1)Nc1nccs1	-1%	6%	4%	-1%
COc1ccc2c(c1)sc1ncc(C(=O)NCc3ccccc3F)c(=O)n12	·	·	11µM*	·
COc1ccc(C=O)cc1CN1CCCN(Cc2ccc(Cl)cc2)S1(=O)=O	4%	-7%	·	-3%
Cc1nnc(Cl)c2nn(-c3ccccc3F)c(C)c12	3%	11%	28µM*	2%
O=C(CN1C(=O)NC2(CCCC2)C1=O)N1CCN(S(=O)(=O)c2ccccc2)CC1	5%	9%	·	0%
CCOC(=O)C1=C(C)NC2=C(C(=O)CCC2)C1c1cn(Cc2ccc(Cl)cc2Cl)nc1-c1ccccc1 (stereo not given)	-11%	-10%	28µM*	-2%
COc1ccc(-c2cc(C(=O)O)c3sc(N4CCCCC4)nc3n2)cc1OC	4%	0%	10µM*	2%
O=C(CNc1ccccc1Cl)N/N=C1\CCCc2ccccc21	-1%	3%	0%	-1%
CC(=O)NN1C(=O)c2ccc3c4c(ccc(c24)C1=O)C(=O)N(NC(C)=O)C3=O	-1%	16%	-3%	0%
Cc1ccc(NC(=O)CSc2nnc(-c3ccncc3)s2)cc1	-2%	-5%	·	15%
c1nnc2c3c4c(sc3ncn12)CCCC4	-8%	-21%	·	2%
Nc1c(S(=O)(=O)c2ccccc2)c2nc3ccccc3nc2n1Cc1ccco1	27%	?	16µM*	-3%
O=C(N/N=C/c1ccc2c(c1)OCO2)c1ccn(Cc2ccc(Cl)cc2)n1	0%	2%	28µM*	-7%
SMILES	USP2a block	Eya2 phos inh	ClpP mod	GALK inhibitor
CCS(=O)(=O)N1CCN(C(=O)c2ccco2)CC1	0%	8%	0%	-3%
CC(C)(CNC(=O)c1ccc([N+](=O)[O-])c(Cl)c1)CNC(=O)c1ccc([N+](=O)[O-])c(Cl)c1	-10%	-26%	16µM*	7%
NS(=O)(=O)c1ccc(CCNS(=O)(=O)c2cccs2)cc1	4%	4%	-5%	-5%
CCCCC(=O)OCCNC(=O)c1cc2ccccc2oc1=O	-2%	6%	25µM*	-1%
CN1CCN(CCCNC(=O)Cn2c(-c3cccs3)cc3ccccc32)CC1	·	·	11µM*	·
COc1ccc(-c2c(=O)n(OCc3ccccn3)c3ccccc3[n+]2[O-])cc1OC	1%	3%	-1%	-3%
OCCNc1ncnc2c1c(-c1ccccc1)c(-c1ccccc1)n2Cc1ccco1	0%	-15%	28µM*	-3%
O=C1CC2(CCN(C(=O)C3CC(=O)N(c4ccccc4)C3)CC2)Oc2ccccc21 (stereo not given)	-1%	-9%	32µM*	·
Cc1cc(NC(=O)Cn2cnc3c(nnn3-c3ccc(C)c(Cl)c3)c2=O)no1	15%	-2%	-2%	-3%
CCN1CCN(C(c2cc3cc4c(cc3[nH]c2=O)OCO4)c2nnnn2C(C)(C)CC)CC1 (stereo not given)	-2%	0%	-24%	-1%
CCS(=O)(=O)Nc1ccc(-c2ccc(NS(=O)(=O)CC)c(OC)c2)cc1OC	-1%	1%	11µM*	0%
Fc1ccc(N2C(=S)SC(=Nc3ccccc3)C2=Nc2ccccc2)cc1	·	·	-4%	·
O=c1c2ccccc2nc(SCCN2CCOCC2)n1CCc1ccccc1	-2%	0%	·	-2%
Cc1cccc(-n2cc(-c3ccccc3)c3c(NC4CCCC4)ncnc32)c1	·	·	-18%	·
COc1ccc(C(CC(=O)O)c2cc(OC)c(OC)c(OC)c2)cc1OC (stereo not given)	·	·	32µM*	·
CCOC(=O)C1=C(C)OC(N)=C(C#N)C1c1cc2ccccc2nc1N1CCCCC1 (stereo not given)	14%	?	-15%	0%
CC1CN(C(=O)Cn2cnc3c2c(=O)n(C)c(=O)n3C)CC(C)O1 (stereo not given)	2%	-8%	0%	1%
CCSc1nnc(NC(=O)CSc2nccn2-c2cccc(C)c2C)s1	3%	17%	0%	-2%
CC1(C)Cc2ccccc2C(NNC(=O)c2ccncc2)=N1	2%	13%	3%	1%
CCN(CC)CCn1c2ccccc2c2cnc(N)c(C#N)c21	4%	2%	14µM*	1%
Cn1c(O)c(N=NC(=O)Cc2c[nH]c3ccccc23)c2ccccc21	·	·	3.2µM*	·
CCN(CC)c1cc2c(cc1F)c(=O)c(S(=O)(=O)c1ccc(C)cc1)cn2Cc1ccc(F)cc1	·	·	13µM*	·
COc1ccc(CC(=O)NNC(=O)c2cc(Cl)ccc2OC)cc1	1%	-12%	28µM*	·
Cn1c2ccc(F)cc2c2ncn(CCCN(CCO)CCO)c(=O)c21	-6%	-2%	28µM*	-1%
